Six sequences from article PMC8384837, “Expanding the binding specificity for RNA recognition by a PUF domain” can be followed below.

Assay in all cases: yeast three-hybrid, YBZ-1, SC-Leu-His + 0.5 mM 3-AT, 4 days
Conditions in all cases: tags: N-Gal4 AD-HA kept; label: inside an RPR1-promoter hybrid RNA with tandem MS2 sites; ssRNA

One assay has as its target PUM1 PUF domain R1-KAN (Homo sapiens, UniProt Q14671 828-1176, S863K;R864A;Q867N). Summed up:
(§1)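 Each repeat of the Pumilio-1 PUF domain was randomized at its three base-contacting residues, and these libraries were co-expressed from a centromeric plasmid with matching RNA elements in strain YBZ-1. After four days on SC-Leu (input) or SC-Leu-His + 0.5 mM 3-AT (selection), the repeat regions were PCR-amplified and Illumina-sequenced. The interaction score compares variant frequency between input and selection as a log change, computed in log2 with a pseudocount of 1 for absent variants.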

For the next assay, the target named is PUM1 PUF domain R2-RRA (Homo sapiens, UniProt Q14671 828-1176, N899R;Y900R;Q903A). Summed up:
as §1

For the next assay, the target named is PUM1 PUF domain R4-DWT (Homo sapiens, UniProt Q14671 828-1176, N971D;H972W;Q975T). The gist of the method: as §1
The next assay concerns the target PUM1 PUF domain R3-LFE (Homo sapiens, UniProt Q14671 828-1176, C935L;R936F;Q939E). The gist of the method: as §1
The target in another assay is PUM1 PUF domain R3-API (Homo sapiens, UniProt Q14671 828-1176, C935A;R936P;Q939I). The gist of the method:
as §1

In the next assay the target is PUM1 PUF domain R1-KTQ (Homo sapiens, UniProt Q14671 828-1176, S863K;R864T). Summed up: as §1
The target of a further assay is PUM1 PUF domain R4-PWQ (Homo sapiens, UniProt Q14671 828-1176, N971P;H972W). The gist of the method: as §1
The next assay addresses PUM1 PUF domain R4-FNG (Homo sapiens, UniProt Q14671 828-1176, N971F;H972N;Q975G). Summed up:
as §1

The target of the next assay is PUM1 PUF domain R4-RHI (Homo sapiens, UniProt Q14671 828-1176, N971R;Q975I). The gist of the method: as §1
For another assay, the target named is PUM1 PUF domain R3-RQS (Homo sapiens, UniProt Q14671 828-1176, C935R;R936Q;Q939S). The gist of the method: as §1

On to “GGCUAGAACUAGUGGAUCCCCCGGCGCCCGGCGGCUCGAGCCCGGGUAAGUGUAAAUGGUCUGCAUGCCGCCGGGCGCCAUGCCUGCAGGUCGACUCUAGAAAACAUG”, for which, in the assay with PUM1 PUF domain R1-KAN, the binding signal was 2.46 log2 enrichment (interaction score).

Regarding “GGCUAGAACUAGUGGAUCCCCCGGCGCCCGGCGGCUCGAGCCCGGGUAAGUGUAAAGAGUCUGCAUGCCGCCGGGCGCCAUGCCUGCAGGUCGACUCUAGAAAACAUG”, the binding signal with PUM1 PUF domain R2-RRA was 2.69 log2 enrichment (interaction score).

For the sequence “GGCUAGAACUAGUGGAUCCCCCGGCGCCCGGCGGCUCGAGCCCGGGUAAGUGUAAAUAGUCUGCAUGCCGCCGGGCGCCAUGCCUGCAGGUCGACUCUAGAAAACAUG”, the values for the binding signal in the assay with PUM1 PUF domain R4-DWT, in the assay with PUM1 PUF domain R3-LFE and with PUM1 PUF domain R3-API were 6.18 log2 enrichment (interaction score), 3.02 log2 enrichment (interaction score) and 3.13 log2 enrichment (interaction score), respectively.

Turning to “GGCUAGAACUAGUGGAUCCCCCGGCGCCCGGCGGCUCGAGCCCGGGUAAGUGUAAAUUGUCUGCAUGCCGCCGGGCGCCAUGCCUGCAGGUCGACUCUAGAAAACAUG”, the binding signal with PUM1 PUF domain R1-KTQ is 5.82 log2 enrichment (interaction score).

As to “GGCUAGAACUAGUGGAUCCCCCGGCGCCCGGCGGCUCGAGCCCGGGUAAGUGUAUAUAGUCUGCAUGCCGCCGGGCGCCAUGCCUGCAGGUCGACUCUAGAAAACAUG”, the binding signal is 5.05 log2 enrichment (interaction score) in the assay with PUM1 PUF domain R4-PWQ, 4.34 log2 enrichment (interaction score) in the assay with PUM1 PUF domain R4-FNG and 3.1 log2 enrichment (interaction score) with PUM1 PUF domain R4-RHI.

Consider “GGCUAGAACUAGUGGAUCCCCCGGCGCCCGGCGGCUCGAGCCCGGGUAAGUGUAAUUAGUCUGCAUGCCGCCGGGCGCCAUGCCUGCAGGUCGACUCUAGAAAACAUG”, for which the figures for the binding signal with PUM1 PUF domain R3-LFE and with PUM1 PUF domain R3-RQS were 1.57 log2 enrichment (interaction score) and 4.09 log2 enrichment (interaction score), respectively.
